# Compounds without any hit were thinned out: in the full panel of roughly 79,000, 15% have a hit. A number with no mark means an inactive call. The source made the active and inactive calls. No stated cut-off is given here; in the data, active means growth inhibition above about 70%; inactive means the rest.
# Experiments:
# [1] = NCI Yeast Anticancer Drug Screen. Data for the rad50 strain (AID 155);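 further: 0% = growth of vehicle-only cultures of the same strain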; details: S. cerevisiae rad50 strain growth inhibition, stronger effect = higher value
# Summary of the method: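 A DNA repair-deficient yeast mutant serves as the test organism; compound-induced growth inhibition is calculated against vehicle-treated cells.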
# [2] = NCI Yeast Anticancer Drug Screen. Data for the mec2-1 strain (AID 157); details: S. cerevisiae mec2-1 strain, stronger effect = higher value
# Summary of the method: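 Readout is yeast growth inhibition, normalised to vehicle-treated controls, in the mec2-1 strain exposed to compound.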
# [3] = NCI Yeast Anticancer Drug Screen. Data for the sgs1 mgt1 strain (AID 161);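 further: 0% = growth of cultures given vehicle only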; details: S. cerevisiae sgs1 mgt1 strain, stronger effect = higher value
# Summary of the method: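 This yeast growth screen uses a strain with defined DNA-repair lesions; compound-treated growth is compared with vehicle-treated growth.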
# [4] = NCI Yeast Anticancer Drug Screen. Data for the cln2 rad14 strain (AID 165);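 further: 0% = growth equal to vehicle treated cultures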; details: S. cerevisiae cln2 rad14 strain, stronger effect = higher value
# Summary of the method: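 Relative to vehicle controls, growth inhibition of compound-treated cln2 rad14 yeast was recorded.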
# [5] = NCI Yeast Anticancer Drug Screen. Data for the bub3 strain (AID 167); details: S. cerevisiae bub3 mutant strain, stronger effect = higher value
# Summary of the method: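 Inhibition values come from growth of compound-treated mutant yeast normalised to vehicle-treated controls.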
# [6] = NCI Yeast Anticancer Drug Screen. Data for the mlh1 rad18 strain (AID 175); details: S. cerevisiae mlh1 rad18 strain growth inhibition, stronger effect = higher value
# Summary of the method: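 Test agents were incubated with a yeast strain of defined genotype (DNA damage repair defect). Inhibition of growth was derived by comparison with vehicle-exposed cultures.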
# [7] = at 5.0 µM (retest, dose inferred, filed as 0.5)
# [8] = at 50.0 µM (retest, dose inferred, filed as 5.0)
SMILES,"growth inhibition [1, 7]","growth inhibition [1, 8]",growth inhibition ([1]; at 50.0 µM),"growth inhibition [2, 7]","growth inhibition [2, 8]",growth inhibition ([2]; at 50.0 µM),"growth inhibition [3, 7]","growth inhibition [3, 8]",growth inhibition ([3]; at 50.0 µM),"growth inhibition [4, 7]","growth inhibition [4, 8]",growth inhibition ([4]; at 50.0 µM),"growth inhibition [5, 7]","growth inhibition [5, 8]",growth inhibition ([5]; at 50.0 µM),"growth inhibition [6, 7]","growth inhibition [6, 8]",growth inhibition ([6]; at 50.0 µM)
BrCc1ccc([Si](c2ccccc2)(c2ccccc2)c2ccc(CBr)cc2)cc1,-3%,-16%,48.1%,14%,8%,20.1%,-15%,-18%,53%,-1%,-25%,78.5% (active),-2%,-15%,10.5%,3%,-30%,53.5%
CCCCCCCCCCCCCCCCNC(=O)/C(=C\c1ccccc1O)NC(=O)c1ccccc1,0%,6%,66.2%,-8%,-2%,35.1%,0%,14%,71.7% (active),33%,-20%,27.3%,2%,8%,73.7% (active),18%,-6%,67.6%
CC12CCC(O)CC1=CCC1C2CCC2(C)C(NC(=O)C(Cc3ccc(O)cc3)NC(=O)OCc3ccccc3)CCC12 (configuration not stated),24%,94% (active),-7.7%,21%,97% (active),2.95%,22%,96% (active),-2.85%,21%,94% (active),38.6%,-4%,93% (active),-5.4%,41%,96% (active),-8.2%
O=C1/C(=C/c2cccc(O)c2)SC(=S)N1/C=C\c1nc2ccccc2[nH]c1=O,8%,2%,9.55%,-8%,-13%,5.1%,-4%,1%,3.6%,17%,-32%,33.2%,11%,-5%,-3.85%,-2%,-7%,-0.25%
O=C/C(Br)=C\c1ccccc1,36%,99% (active),55.2%,20%,99% (active),99.2% (active),25%,99% (active),49.5%,12%,99% (active),98.4% (active),26%,99% (active),48.4%,16%,99% (active),7.45%
N#CC(C#N)=Cc1ccc(Oc2ccccc2)cc1,2%,31%,88.2% (active),-21%,54%,82.1% (active),13%,56%,58.9%,25%,62%,66.3%,-6%,90% (active),83.7% (active),2%,77% (active),73.9% (active)
CCOC(=O)C(NC(C)=O)[CH](c1ccc(OC)cc1)[Sn]([c]1ccccc1)([c]1ccccc1)[c]1ccccc1 (configuration not stated),99% (active),99% (active),48.6%,99% (active),99% (active),58.1%,99% (active),99% (active),48.2%,98% (active),99% (active),99% (active),99% (active),98% (active),47.4%,99% (active),99% (active),85.4% (active)
ClC1=C(Cl)C(Cl)(Cl)C(Cl)(Cl)C1(Cl)Cl,55%,7%,99.7% (active),49%,99% (active),99.5% (active),59%,62%,99.7% (active),31%,98% (active),98% (active),41%,98% (active),99.4% (active),84% (active),99% (active),99.2% (active)
O=C(O)C/C(=C\c1ccco1)C(=O)O,-8%,9%,44.9%,-4%,-9%,-11.5%,-4%,-2%,-30.6%,-1%,-1%,38%,-8%,-13%,-27.9%,-4%,-7%,-16.4%
N#CC(C#N)C(c1ccccc1)c1ccccc1,-4%,5%,13.1%,6%,20%,17.9%,1%,-41%,11%,-3%,-10%,-1.1%,0%,0%,1.75%,-1%,2%,10.5%
Nc1ccc(S(=O)(=O)Nc2nc3ccccc3nc2N2CCCCC2)cc1,29%,46%,51.8%,35%,44%,40.8%,32%,94% (active),64.7%,36%,91% (active),32.3%,30%,96% (active),76.4% (active),44%,60%,85.9% (active)
O=C(O)Cc1c[nH]c2ccccc12,46%,-3%,51%,31%,7%,64%,42%,-2%,94% (active),9%,-12%,49%,85% (active),-8%,92.5% (active),84% (active),-2%,91.2% (active)
[Pt].c1ccc(P(CCP(CCP(c2ccccc2)c2ccccc2)CCP(c2ccccc2)c2ccccc2)c2ccccc2)cc1,6%,83% (active),71.2% (active),36%,91% (active),84.2% (active),19%,89% (active),80% (active),6%,91% (active),78% (active),0%,92% (active),80.2% (active),17%,89% (active),79% (active)
CCCCN(Cc1ccccc1)CC(O)c1cc2c(c3ccccc13)CCCC2 (configuration not stated),-2%,85% (active),95.9% (active),9%,89% (active),80% (active),0%,95% (active),93.2% (active),-7%,59%,92.2% (active),-7%,84% (active),76.1% (active),18%,92% (active),92.8% (active)
Nc1nc2ccccc2cc1C(=O)O,-162%,-150%,-2.25%,-49%,-47%,19.3%,-61%,-55%,-7.95%,-54%,-48%,63.5%,-69%,-70%,12.5%,-140%,-107%,3.9%
CSC1=Nc2ccccc2SC(c2ccccc2)C1c1ccccc1 (configuration not stated),4%,14%,20.1%,0%,15%,29.3%,6%,17%,67%,-3%,-9%,84.7% (active),5%,7%,53.3%,3%,8%,63.9%
COc1ccc(OC2OC(COC(c3ccccc3)(c3ccc(OC)cc3)c3ccc(OC)cc3)C(O)C(O)C2O)cc1 (configuration not stated),4%,98% (active),97.5% (active),-10%,98% (active),97% (active),9%,69%,98.1% (active),11%,98% (active),97.6% (active),4%,99% (active),95.5% (active),-11%,98% (active),96.7% (active)
NNC(=S)N/N=C(/C(=O)Nc1ccc(Cl)c(Cl)c1)C(C1OC(=O)c2ccccc21)[N+](=O)[O-] (configuration not stated),27%,44%,26.6%,20%,39%,4.45%,9%,59%,34.4%,31%,48%,23.4%,28%,62%,32.5%,20%,44%,29.8%
COc1ccc2c(c1)OC(c1ccccc1O)CC2=O (configuration not stated),0%,-17%,55.9%,-44%,-30%,24.1%,-10%,11%,72.1% (active),-14%,12%,20.7%,-2%,-9%,55.5%,-70%,-34%,36.5%
